Assay [1] addresses Estrogen receptor (Homo sapiens) (UniProt P03372). Briefly: qHTS assay for small molecule agonists of estrogen receptor alpha signaling (AID 588514).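 Note: 0% = vehicle only and 100% = reference agonist; nearly all actives have a fitted effect of over 70% in size.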 In short, it runs like this: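 Efficacy is expressed against 20 nM 17-beta-estradiol (100%) and DMSO basal (0%); EC50 from Hill equation. Assay: beta-lactamase reporter in ER-alpha-UAS-bla HEK 293 cells, 18 h compound incubation, CCF4 detection.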
On the technique in general: In qHTS, concentration-response curves come from the screen itself.

The target of assay [2] is Androgen receptor (Homo sapiens) (UniProt P10275). Briefly: qHTS assay for small molecule antagonists of androgen receptor signaling (AID 588516; active = well fitted curve in the direction sought with a large enough effect in the signal ratio, with a control signal flat, not every such curve was filed as active; the % refers to the signal ratio; note: % is set by controls: 0 for no effect and ±100 for the full control effect). The gist of the method:
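Compounds tested in titration against 10 nM R1881 in AR-responsive bla reporter HEK 293 cells; CCF4 fluorescence (460/530 nm) after 16 h exposure gave IC50 and efficacy.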

Assay [3] concerns the target Bile acid receptor (Homo sapiens) (UniProt Q96RI1). Briefly: qHTS assay for small molecule antagonists of farnesoid X receptor signaling (AID 588526). Note: potency is the fitted concentration of half-maximal effect. The gist of the method: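 Concentration-response titrations were fitted to the Hill equation for half-maximal inhibition and maximal response, with data normalised to 50 uM chenodeoxycholic acid and DMSO control wells. Cells: FXR-UAS-bla HEK293T, dialyzed FBS.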

Assay [4] has the same target. In words: qHTS assay for small molecule agonists of farnesoid X receptor signaling (AID 588527).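 Note: series mostly up to about 77 µM; 0% = vehicle basal and 100% = reference agonist.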 To be noted: HEK293T FXR-UAS-bla, beta-lactamase ratio, 16 h; activation: stronger effect = higher value. The gist of the method:
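FXR-UAS-bla HEK293T, 10% dialyzed FBS; cpds up to 92 uM titration, 16 h 37 C; CCF4 dye 2 h RT; fluorescence. Normalized to chenodeoxycholic acid 100 uM (100%) and DMSO (0%); Hill fit gives EC50, efficacy.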

Assay [5] addresses Peroxisome proliferator-activated receptor delta (Homo sapiens) (UniProt Q03181). Briefly: qHTS assay for small molecule antagonists of peroxisome proliferator-activated receptor delta signaling (AID 588535; active = well fitted inhibition curve with a large enough effect in the signal ratio, with a control signal flat, not every such curve was filed as active; the % refers to the signal ratio). The gist of the method:
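Inhibition of PPAR-delta response element-driven beta-lactamase expression is measured in HEK293T cells exposed to a compound titration series for 18 hrs at 37 C. Half-maximal inhibition comes from Hill equation fitting.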

A short description of assay [6]: qHTS assay for small molecule agonists of retinoid X receptor alpha signaling (AID 588544). To be noted: HEK293T RXRa-UAS-bla, beta-lactamase reporter, 18 h; 530 nm emission.
Assay [7] is described as follows: qHTS assay for small molecule agonists of the antioxidant response element (ARE) signaling pathway (AID 651741; active = well fitted activation curve with a large enough effect in the signal ratio; the % refers to the signal ratio; note: potency is the fitted concentration of half-maximal effect; for activation: % of control where 0% means no effect). In short, it runs like this: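 Reporter: beta-lactamase under ARE, stably in HepG2. Exposure: 16 h, 37 C, compounds delivered in DMSO by pin tool after 5 h cell preincubation. Readout: FRET substrate fluorescence after 2 h at RT.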
Assay [8] can be described thus: qHTS assay for small molecule activators of the nuclear factor-kappa B (NF-kB) signaling pathway (AID 651749; active = well fitted activation curve with a large enough effect in the signal ratio; the % refers to the signal ratio; note: series mostly up to about 77 µM; % of control where 0% means no effect). To be noted: NF-kB-bla ME-180 cells, beta-lactamase FRET ratio, 16 h; activation: stronger effect = higher value. In short, it runs like this:
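Human ME-180 cervical cells with an NF-kB-bla construct; compounds added via 23 nL pin transfer, DMSO as vehicle; incubation 16 hr. Reporter activity measured by FRET disruption.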

Assay [9] is described as follows: qHTS assay for small molecule activators of the human pregnane X receptor (PXR) signaling pathway (AID 720659; call rule not given here; note: 0% is about no effect).
Assay [10] concerns the target Androgen receptor (Homo sapiens) (UniProt P10275). In words: qHTS assay for small molecule agonists of androgen receptor signaling (AID 588515; active = well fitted curve in the direction sought with a large enough effect in the signal ratio, with a control signal flat; the % refers to the signal ratio; note: % is set by controls: 0 for no effect and ±100 for the full control effect). To be noted: AR-UAS-bla HEK293, beta-lactamase ratio, agonist 16 h; stronger effect = higher value. The gist of the method:
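Stimulation of an AR-responsive β-lactamase reporter in GripTite HEK293 cells was measured after 16 h compound exposure at 37 °C, via CCF4 fluorescence after 2 h RT. EC50 from Hill fits, normalized to R1881 at 30 nM.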

The target of assay [11] is Glucocorticoid receptor (Homo sapiens) (UniProt P04150). Briefly: qHTS assay for small molecule antagonists of glucocorticoid receptor signaling (AID 588533; active = well fitted inhibition curve with a large enough effect in the signal ratio, with a control signal flat, not every such curve was filed as active; the % refers to the signal ratio;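 note: cells stimulated with 2 nM dexamethasone as agonist; % is set by controls: 0 for no effect and ±100 for the full control effect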). In short, it runs like this:
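Antagonist-mode qHTS: compound titrations added to GRE-bla HeLa cells, then dexamethasone 2 nM final; 18 h, 37 C. CCF4 FRET fluorescence normalized to dexamethasone and DMSO; IC50 from Hill fit.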

Values joined by “and” are separate entries in the source; they are usually repeats but may differ in a detail not shown here. Equal values may be shown once. Results filed as inconclusive are left out. Active and inactive are the calls of the source. Unless noted, calls come from the whole dose curve.

Sequence of Androgen receptor (Homo sapiens) (P10275 whole entry, looked up): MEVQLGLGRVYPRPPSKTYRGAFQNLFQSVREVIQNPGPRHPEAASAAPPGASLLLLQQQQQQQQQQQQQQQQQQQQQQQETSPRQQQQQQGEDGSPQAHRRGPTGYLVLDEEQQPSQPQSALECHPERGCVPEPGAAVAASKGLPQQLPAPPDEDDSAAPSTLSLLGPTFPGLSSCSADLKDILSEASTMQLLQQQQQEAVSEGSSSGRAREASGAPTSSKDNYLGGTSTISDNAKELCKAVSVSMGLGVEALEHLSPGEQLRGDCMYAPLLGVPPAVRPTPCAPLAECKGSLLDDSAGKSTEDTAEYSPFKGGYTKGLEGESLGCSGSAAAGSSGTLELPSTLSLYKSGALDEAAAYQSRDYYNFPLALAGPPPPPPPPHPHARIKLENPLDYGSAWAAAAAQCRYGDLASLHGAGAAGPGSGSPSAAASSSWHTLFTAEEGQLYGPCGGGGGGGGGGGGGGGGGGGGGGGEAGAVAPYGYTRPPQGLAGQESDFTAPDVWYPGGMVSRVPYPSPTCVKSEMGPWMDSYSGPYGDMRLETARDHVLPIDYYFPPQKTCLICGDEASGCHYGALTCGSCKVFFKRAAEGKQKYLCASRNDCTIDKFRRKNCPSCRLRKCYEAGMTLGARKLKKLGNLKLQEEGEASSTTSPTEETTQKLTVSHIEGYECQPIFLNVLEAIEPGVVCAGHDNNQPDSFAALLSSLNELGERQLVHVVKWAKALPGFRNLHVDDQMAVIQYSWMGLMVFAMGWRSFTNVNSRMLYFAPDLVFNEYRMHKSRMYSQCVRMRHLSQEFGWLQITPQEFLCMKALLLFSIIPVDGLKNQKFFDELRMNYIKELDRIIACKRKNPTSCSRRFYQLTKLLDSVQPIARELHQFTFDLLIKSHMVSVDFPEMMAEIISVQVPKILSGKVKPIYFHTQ
Sequence of Bile acid receptor (Homo sapiens) (Q96RI1 whole entry, looked up): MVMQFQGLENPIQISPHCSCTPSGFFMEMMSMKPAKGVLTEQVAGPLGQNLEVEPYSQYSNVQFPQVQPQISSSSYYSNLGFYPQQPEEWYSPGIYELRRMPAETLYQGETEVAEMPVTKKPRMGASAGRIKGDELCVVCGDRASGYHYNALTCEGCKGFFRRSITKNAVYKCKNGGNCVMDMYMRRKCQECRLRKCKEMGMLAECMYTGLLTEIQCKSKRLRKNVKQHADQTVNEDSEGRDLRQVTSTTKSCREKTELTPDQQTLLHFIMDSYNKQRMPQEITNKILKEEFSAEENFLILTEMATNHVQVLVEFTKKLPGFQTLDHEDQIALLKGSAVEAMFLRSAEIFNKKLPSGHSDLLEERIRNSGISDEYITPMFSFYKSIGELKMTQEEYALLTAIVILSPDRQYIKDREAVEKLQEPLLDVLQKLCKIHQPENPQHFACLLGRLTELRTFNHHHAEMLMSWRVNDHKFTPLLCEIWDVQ
Sequence of Estrogen receptor (Homo sapiens) (P03372 whole entry, looked up): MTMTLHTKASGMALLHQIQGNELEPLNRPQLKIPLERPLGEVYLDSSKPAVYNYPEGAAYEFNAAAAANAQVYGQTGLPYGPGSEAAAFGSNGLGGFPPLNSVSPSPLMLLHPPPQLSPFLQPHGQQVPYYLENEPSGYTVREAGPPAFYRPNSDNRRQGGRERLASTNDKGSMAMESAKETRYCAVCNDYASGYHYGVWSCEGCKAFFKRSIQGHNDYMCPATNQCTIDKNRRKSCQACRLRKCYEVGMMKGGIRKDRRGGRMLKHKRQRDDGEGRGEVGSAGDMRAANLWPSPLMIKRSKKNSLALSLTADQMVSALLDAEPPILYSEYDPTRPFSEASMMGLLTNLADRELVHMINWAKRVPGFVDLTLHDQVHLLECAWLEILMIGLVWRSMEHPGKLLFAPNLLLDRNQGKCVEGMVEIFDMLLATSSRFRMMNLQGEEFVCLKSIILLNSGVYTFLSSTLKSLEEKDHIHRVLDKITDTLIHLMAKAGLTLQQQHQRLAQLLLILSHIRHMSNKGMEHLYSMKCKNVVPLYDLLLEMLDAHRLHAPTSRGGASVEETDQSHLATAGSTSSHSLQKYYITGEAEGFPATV
Sequence of Peroxisome proliferator-activated receptor delta (Homo sapiens) (Q03181 whole entry, looked up): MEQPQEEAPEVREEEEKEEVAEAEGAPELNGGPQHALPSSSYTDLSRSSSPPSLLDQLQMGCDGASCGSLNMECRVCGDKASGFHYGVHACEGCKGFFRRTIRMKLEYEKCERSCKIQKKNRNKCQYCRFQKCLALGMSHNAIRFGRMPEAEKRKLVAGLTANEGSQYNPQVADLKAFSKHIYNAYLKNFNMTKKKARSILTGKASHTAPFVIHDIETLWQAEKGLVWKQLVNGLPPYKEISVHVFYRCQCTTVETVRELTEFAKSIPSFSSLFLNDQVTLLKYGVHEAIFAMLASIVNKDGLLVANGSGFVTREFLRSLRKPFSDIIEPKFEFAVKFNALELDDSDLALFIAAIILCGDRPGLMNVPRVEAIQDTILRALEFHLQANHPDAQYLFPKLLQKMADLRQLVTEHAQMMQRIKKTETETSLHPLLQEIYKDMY
Sequence of Glucocorticoid receptor (Homo sapiens) (P04150 whole entry, looked up): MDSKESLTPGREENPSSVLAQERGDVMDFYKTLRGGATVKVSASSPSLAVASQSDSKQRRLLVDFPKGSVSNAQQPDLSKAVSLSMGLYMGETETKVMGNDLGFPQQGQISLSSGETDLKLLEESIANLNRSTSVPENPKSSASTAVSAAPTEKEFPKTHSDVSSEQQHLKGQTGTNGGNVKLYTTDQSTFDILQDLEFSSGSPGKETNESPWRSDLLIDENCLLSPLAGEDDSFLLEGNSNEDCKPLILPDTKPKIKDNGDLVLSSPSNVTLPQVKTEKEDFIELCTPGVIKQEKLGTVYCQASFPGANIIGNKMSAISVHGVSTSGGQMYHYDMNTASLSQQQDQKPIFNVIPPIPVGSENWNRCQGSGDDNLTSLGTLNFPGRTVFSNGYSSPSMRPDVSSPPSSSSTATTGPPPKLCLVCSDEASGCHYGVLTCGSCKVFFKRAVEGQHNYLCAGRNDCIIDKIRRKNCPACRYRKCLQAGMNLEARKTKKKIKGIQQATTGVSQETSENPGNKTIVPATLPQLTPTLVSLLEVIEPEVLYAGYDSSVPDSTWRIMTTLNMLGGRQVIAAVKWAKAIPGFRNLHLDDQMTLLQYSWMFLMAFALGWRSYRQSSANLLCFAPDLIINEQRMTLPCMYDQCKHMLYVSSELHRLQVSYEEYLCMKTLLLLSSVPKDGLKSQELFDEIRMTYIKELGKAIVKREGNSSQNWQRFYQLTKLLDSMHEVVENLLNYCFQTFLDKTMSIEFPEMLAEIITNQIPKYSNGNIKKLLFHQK

For the compound `Nc1cccc(Cl)c1Cl`, the Potency entry in assay [1], in assay [2], in [3], in assay [5] and in assay [7] was “inactive” throughout. For the same compound, the activation was 2.15% (inactive) in assay [4] and -2.53% (inactive) in [8]. For the same compound, the max response in assay [6] was -11.4%. Besides, the result in assay [9] was inactive.

For `CC(C)Oc1cc(-n2nc(C(C)(C)C)oc2=O)c(Cl)cc1Cl`, the Potency entry in assay [1], in assay [11] and in [5] was “inactive” in each case. Moreover, the results for the activation in assay [10], in assay [4] and in assay [8] were -15% (inactive), 1.08% (inactive) and 1.16% (inactive), respectively. Moreover, the Potency in assay [7] is 61.1 µM (active).

Consider `Nc1c(Cl)c(F)nc(OCC(=O)O)c1Cl`, for which the Potency entry in assay [1], in [2] and in assay [11] was “inactive” throughout. Besides, the figures for the activation in assay [10] and in assay [8] were 0.917% (inactive) and 0.422% (inactive), respectively. The max response in [6] was found to be 5.84%. In addition, in [9], the call was inactive.

Consider `Cc1cccc2sc3nncn3c12`, for which the Potency result in [1] and in assay [3] was “inactive” throughout. Also, the activation in assay [4] was -0.105% (inactive); in [8], 0.0956% (inactive). Moreover, the max response in assay [6] was 0.611%. In addition, the Potency in assay [7] was 2.73 µM (active).

As to `Clc1ccc(C2(Cn3cncn3)CC(Br)CO2)c(Cl)c1` (stereo not drawn), the Potency result in assay [1], in assay [3], in assay [11] and in [5] was “inactive” in each case. For the same compound, the max response in assay [6] is 6.2%. Besides, the activation in [8] is -2.79% (inactive).

For `CCOC(=O)C(Cl)Cc1cc(-n2nc(C)n(C(F)F)c2=O)c(F)cc1Cl` (stereo not drawn), the Potency result in assay [1], in [3], in assay [11] and in assay [5] was “inactive” in each case. The activation in assay [4] was 1.1% (inactive). Further, the max response in assay [6] came out at 14.3%. For the same compound, the Potency in [7] was 54.5 µM (active). Also, the result in assay [9] was inactive.

As for `CCCCOCN(C(=O)CCl)c1c(CC)cccc1CC`, the Potency entry in assay [1] and in assay [3] was “inactive” each time. Moreover, the activation was -0.328% (inactive) in [4] and -3.81% (inactive) in [8]. The Potency in assay [7] is 24.3 µM (active).

Consider `CC(C)(C)[C@@H](O)/C(=C\c1ccc(Cl)cc1Cl)n1cncn1`, for which the Potency entry in [1] was “inactive”. The Potency in assay [3] is 44.7 µM (active); in assay [7], 68.6 µM (active). Further, the activation in assay [4] is 0.6% (inactive).

As for `COP(=O)(OC)OC(Br)C(Cl)(Cl)Br` (stereo not drawn), the Potency result in assay [1], in [3] and in assay [5] was “inactive” in each case. The activation in assay [10] was 4.22% (inactive). For the same compound, the Potency in assay [7] is 24.3 µM (active).

Regarding `CNC(=O)Oc1cccc(N=CN(C)C)c1`, the Potency result in assay [1], in assay [3] and in assay [5] was “inactive” throughout. For the same compound, the activation in assay [4] was -2.76% (inactive). Further, in [9], the compound was called inactive.

In the case of `O=[N+]([O-])c1ccc(Cl)c([N+](=O)[O-])c1`, the Potency entry in assay [1] was “inactive”. Also, the figures for the activation in assay [10] and in assay [4] were -0.974% (inactive) and 16.6% (inactive), respectively. Also, the Potency in [3] is 35.5 µM (active).

`O=C(O)C(F)(F)C(F)(F)C(F)(F)C(F)(F)C(F)(F)C(F)(F)C(F)(F)C(F)(F)F`: the Potency result in assay [1], in assay [3] and in assay [11] was “inactive” throughout. The activation in assay [4] is 3.01% (inactive) and 1.7% (inactive). For the same compound, in assay [6], the max response is 1.6% and -25.9%. Also, the Potency in [7] is 24.3 µM (active). For the same compound, the compound was classed as inactive in assay [9].

`CC(C)=CC1[C@H](C(=O)OCc2cccc(Oc3ccccc3)c2)C1(C)C` (stereo partly drawn): the Potency result in [1], in [3], in [11] and in [5] was “inactive” throughout. In addition, in assay [4], the activation was -3.66% (inactive). For the same compound, the max response in assay [6] is -6.27%.

With `Cc1[nH]c(=O)n(C(C)(C)C)c(=O)c1Cl`, the Potency entry in assay [1], in [2] and in [3] was “inactive” in each case. Moreover, the figures for the activation in assay [10], in [4] and in assay [8] were 0.796% (inactive), 0.517% (inactive) and -0.578% (inactive), respectively. Also, in [9], the call was inactive.

On to `CCNc1nc(Cl)nc(NC(C)(C)C)n1`, for which the Potency entry in assay [1], in assay [2], in assay [3] and in assay [11] was “inactive” each time. Also, the activation in assay [10] is -15.6% (inactive); in assay [4] it was 0.616% (inactive); in assay [8], -1.02% (inactive).
